D2 PAM-1: positive allosteric modulators of human D2 dopamine receptor; potentiation, % at 10 µM; AID 485347; 0.34% of 340,000 active; HEK293 T-REx D2, calcium flux, EC20 dopamine potentiation; P14416;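 active = potentiation over 3 SD above the plate norm, cut at about 30% in these data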; note: 0% is about no effect
Target sequence (P14416 whole entry, looked up): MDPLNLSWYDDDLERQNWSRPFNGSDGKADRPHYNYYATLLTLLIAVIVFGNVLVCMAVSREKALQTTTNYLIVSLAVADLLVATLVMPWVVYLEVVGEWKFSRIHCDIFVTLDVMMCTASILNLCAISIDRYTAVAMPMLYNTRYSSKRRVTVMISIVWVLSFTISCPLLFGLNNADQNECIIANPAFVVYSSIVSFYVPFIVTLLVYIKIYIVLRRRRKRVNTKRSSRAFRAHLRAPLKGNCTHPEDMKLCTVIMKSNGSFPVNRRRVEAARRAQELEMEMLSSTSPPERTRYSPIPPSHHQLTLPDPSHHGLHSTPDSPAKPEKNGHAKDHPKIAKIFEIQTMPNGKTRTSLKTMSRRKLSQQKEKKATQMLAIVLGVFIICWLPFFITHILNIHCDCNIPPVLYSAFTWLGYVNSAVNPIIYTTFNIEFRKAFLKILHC
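Using a no-wash calcium dye in inducible, force-coupled HEK293 Trex cells expressing D2, we tracked fluorescence each second for 180 s after compound, then for 180 s after EC20 dopamine to detect augmented signalling.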
D2 antag: antagonizes the human D2 dopamine receptor. inhibition, % at 10 µM. 2% of 340,000 active. AID 485344. HEK293 TREx D2 cells, calcium flux, dopamine EC80. P14416; in the data active = inhibition above about 30%; inactive = below that, where a call was filed; note: 0% is about no effect
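Measurement of antagonist activity uses fluorescent calcium dye in inducible HEK293 T-REx D2 cells: 10 s baseline, compound addition with 180 s read, EC80 dopamine addition with a further 180 s read.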
D2 ag-1: activates the human D2 dopamine receptor; HEK293 T-REx D2 cells, calcium flux agonist mode; activation, % at 2 µM; 0.53% of 340,000 active; AID 485358;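 active = activation over 3 SD above normal in the single-dose calcium agonist read, cut at about 30% in these data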; note: 0% is about no effect
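Agonism scored from kinetic calcium signal (1 read/sec, 180 s) following compound pin transfer, after a 10 s baseline. Cells: HEK293 Trex line expressing inducible D2 receptor coupled to calcium, dye-loaded after overnight culture at 30 C.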
D2 ag-2: human D2 receptor agonism in beta-arrestin assay; DiscoveRx PathHunter D2 beta-arrestin, luminescence, 90 min; 100% = 57 uM dopamine signal; 0.084% of 360,000 active; AID 624465; activation, % (no concentration beside the values); in the data active = activation above about 40%
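Agonist mode: compounds alone added to overnight-plated D2 PathHunter cells for 90 min at 37 C, with 57 uM final dopamine (EC100) defining full response. Beta-arrestin recruitment detected by chemiluminescent reagent, read after 1 h at ambient temperature.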
D2 PAM-2: human D2 receptor positive allosteric modulation | P14416 | DiscoveRx D2 beta-arrestin cells, luminescence, 90 min; 100% = 57 uM dopamine signal | potentiation, % (test concentration not listed) | 0.23% of 360,000 active | AID 624464; in the data active = potentiation above about 50%
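D2 cells co-treated with compound plus 50 nM dopamine (EC20) for 90 min at 37 deg C to detect potentiation. Beta-arrestin recruitment was read as enzyme-fragment luminescence after 1 h at ambient temperature. Full response was set by 57 uM dopamine.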
* = called active by the depositor. Hits are enriched below; roughly 2.4% of the tested compounds scored in any of these assays.

Cc1ccc(Cl)cc1Nc1nc2ccccc2n2c(C)nnc12 was read as D2 PAM-1 3 and D2 ag-1 0.
O=C(Cc1ccccc1)N1CCN(C(=O)c2cccs2)CC1 was read as D2 PAM-1 9, D2 antag -5, D2 ag-1 1, D2 ag-2 0 and D2 PAM-2 -10.
Screening CCN(CC)CCNC(=O)c1cc2c(=O)n(C)c3ccccc3c2n1C returned D2 PAM-1 15, D2 antag 37*, D2 ag-1 0, D2 ag-2 -2 and D2 PAM-2 -13.
Screening COCCCNS(=O)(=O)c1cc(-c2onc(C)c2C)ccc1OC returned D2 PAM-1 6 and D2 ag-1 0.
`CCOc1ccccc1CNC(=O)Cn1nc(N2CCN(c3ccccc3)CC2)ccc1=O` gave D2 PAM-1 12 and D2 ag-1 0.
For CN(C)CCCNS(=O)(=O)c1cc(Cl)ccc1Cl the results were D2 PAM-1 -3, D2 antag 38*, D2 ag-1 -1, D2 ag-2 -2 and D2 PAM-2 -10.
`CCC(=O)N1CCc2cc(S(=O)(=O)NCCC(=O)N3CCN(c4ccccc4)CC3)ccc21` gave D2 PAM-1 -4, D2 antag 34*, D2 ag-1 5, D2 ag-2 8 and D2 PAM-2 -4.
For O=C(NC1CCCC1)c1ccc2nc[nH]c2c1 the results were D2 PAM-1 38*, D2 antag 7, D2 ag-1 0, D2 ag-2 -1 and D2 PAM-2 -8.
Screening Cc1ccc(S(=O)(=O)c2nnn3c2nc(Nc2ccc(C(C)C)cc2)c2sccc23)cc1C returned D2 PAM-1 -4 and D2 ag-1 1.
Screening O=c1c2ccccc2[nH]c(=S)n1CCCN1CCN(C2CCCCC2)CC1 returned D2 PAM-1 -24, D2 antag 82*, D2 ag-1 0, D2 ag-2 2 and D2 PAM-2 -31.
`CC1CCCC(NC(=O)COC(=O)c2cccc(NS(=O)(=O)/C=C/c3ccccc3)c2)C1C` (stereo not drawn) gave D2 PAM-1 17, D2 antag 50*, D2 ag-1 -1, D2 ag-2 2 and D2 PAM-2 25.
Screening CCOC(=O)c1ccc(NC(=O)c2c(C)oc3nc(C)nc(N4CCCC4)c23)cc1 returned D2 PAM-1 5 and D2 ag-1 0.
For COc1cc(C(=O)O/N=C(\N)c2cccc([N+](=O)[O-])c2)cc(OC)c1OC the results were D2 PAM-1 15, D2 antag 2, D2 ag-1 0, D2 ag-2 inconclusive and D2 PAM-2 55*.
For Cc1ccsc1/C=N/NC(=O)c1cccs1 the results were D2 PAM-1 7, D2 antag 2, D2 ag-1 1, D2 ag-2 -1 and D2 PAM-2 -11.
`CCOC(=O)/C(=C\C=C1/Sc2ccccc2N1CC)C(C)=O` gave D2 ag-2 4 and D2 PAM-2 -8.
`Cc1nn(C)c(C)c1S(=O)(=O)N1CCC(C(=O)NCCC2=CCCCC2)CC1` gave D2 PAM-1 -7, D2 antag 30*, D2 ag-1 -1, D2 ag-2 -2 and D2 PAM-2 -9.
`O=C(NC1CCCCC1)c1ccc(-c2ccccc2[N+](=O)[O-])o1` gave D2 PAM-1 -23, D2 antag 59*, D2 ag-1 -1, D2 ag-2 2 and D2 PAM-2 -18.
Screening COc1cc(-c2onc3ccc(Br)cc23)cc(OC)c1OC returned D2 PAM-1 -1, D2 antag -8, D2 ag-1 0, D2 ag-2 inconclusive and D2 PAM-2 59*.
Cc1cccc(NC(=O)c2sc(-n3nc(C)c(Cc4ccc5c(c4)OCO5)c3C)nc2C)c1C was read as D2 PAM-1 -2 and D2 ag-1 2.
`CCc1nnc(NC(=O)C2CCCN(c3nc(C)cc(C)n3)C2)s1` (stereo not drawn) gave D2 PAM-1 11, D2 antag 0, D2 ag-1 3, D2 ag-2 -2 and D2 PAM-2 3.
Screening Cn1cccc([N+](=O)[O-])c1=O returned D2 ag-2 -4 and D2 PAM-2 -16.
Screening CCOC(=O)c1c(C)oc2c1c(C(c1cccnc1)N1CCCCC1)c(O)c1ccccc12 (stereo not drawn) returned D2 PAM-1 -3, D2 antag -2, D2 ag-1 0, D2 ag-2 inconclusive and D2 PAM-2 102*.
Screening CC1(C)CC(=O)c2sc(NS(=O)(=O)c3ccccc3)nc2C1 returned D2 PAM-1 8, D2 antag -6, D2 ag-1 0, D2 ag-2 0 and D2 PAM-2 -10.
O=C(CN1C(=O)NC(Cc2ccccc2)C1=O)Nc1ccc(F)cc1 (stereo not drawn) was read as D2 PAM-1 -3, D2 antag -14, D2 ag-1 0, D2 ag-2 1 and D2 PAM-2 -1.
For COc1ccc(NC(=O)c2c(-c3ccccc3)c(-c3ccccc3)nn(C)c2=O)cc1OC the results were D2 PAM-1 -2 and D2 ag-1 0.
`O=C1Cc2cc(CCN3CCN(c4nsc5ccccc45)CC3)c(Cl)cc2N1` gave D2 PAM-1 -25, D2 antag 84* and D2 ag-1 0.
For COc1ccc(N2CCN(CCCNC(=O)C3CCCN(S(=O)(=O)c4cnc[nH]4)C3)CC2)cc1 (stereo not drawn) the results were D2 PAM-1 34*, D2 antag -2, D2 ag-1 -1, D2 ag-2 -4 and D2 PAM-2 -10.
COc1ccc(C2Nc3cccc4cccc(c34)N2)cc1Br was read as D2 PAM-1 16, D2 ag-2 7 and D2 PAM-2 54*.
`CCOC(=O)c1c(C)[nH]c(C)c1S(=O)(=O)NCC1CCN(Cc2ccc(C)cc2)CC1` gave D2 PAM-1 -24, D2 antag 87*, D2 ag-1 0, D2 ag-2 -2 and D2 PAM-2 -32.
`Cc1ccccc1OCc1nc2ccccc2c(=O)n1/N=C/c1cn[nH]c1-c1ccccc1` gave D2 PAM-1 -2, D2 antag 57*, D2 ag-1 0, D2 ag-2 -2 and D2 PAM-2 8.
C=CCN1CCc2c(cc(O)c(O)c2Br)[C@@H](c2ccccc2)C1 was read as D2 ag-2 59* and D2 PAM-2 66*.
For Cc1ccc(C(=O)N2CCCC(CCC(=O)N3CCN(c4ccccn4)CC3)C2)cn1 (stereo not drawn) the results were D2 PAM-1 6, D2 antag -3, D2 ag-1 0, D2 ag-2 -5 and D2 PAM-2 75*.
CCCCn1c(SCC(=O)c2cc(OC)ccc2OC)nc2cc(S(N)(=O)=O)ccc21 was read as D2 PAM-1 8, D2 antag -20, D2 ag-1 0, D2 ag-2 -1 and D2 PAM-2 9.

Compound activity deposited in PubChem by National Center for Advancing Translational Sciences (NCATS).
